This note sets out measurements from PubChem BioAssay (NCI).

This is part of a sample that, as a whole, favours compounds with a hit. Of some 83,000 tested, about 20% had one in any assay.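 Activity criterion: percent growth below 10, measured after cells in 96-well plates were exposed to a single compound concentration for 48 hours.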 Unmarked numbers belong to inactive results. Activity calls are given as the source filed them.

Common to all, as to assay: NCI-60 one-dose screen, 48 h (100 = growth as untreated, 0 = no growth, -100 = all killed)
Holding throughout (settings): 10 µM unless noted

Assay [1] deals with DU-145 prostate.
Assay [2] deals with K-562 leukemia.
Assay [3] has as its system MALME-3M melanoma.
For assay [4], the system named is MDA-MB-231 breast.
The subject of assay [5] is RXF 393 renal.
In assay [6] the test system is SF-268 CNS.
Assay [7] deals with SF-295 CNS.
Assay [8] relates to SF-539 CNS.
Assay [9] relates to UACC-257 melanoma.
The test system of assay [10] is M14 melanoma.
Assay [11] concerns HCT-15 colon.
Assay [12] has as its system HT29 colon.
Assay [13] has as its system SNB-75 CNS.
Assay [14] has as its system SNB-19 CNS.
In assay [15] the test system is U251 CNS.
The subject of assay [16] is PC-3 prostate.
Assay [17] has as its system SK-MEL-5 melanoma.
Assay [18] concerns UACC-62 melanoma.
For assay [19], the system named is LOX IMVI melanoma.
For assay [20], the system named is SK-MEL-28 melanoma.

`CNc1sc(S(=O)(=O)NC)nc1S(=O)(=O)c1ccc(C)cc1`: the growth in assay [1] was 107%; in assay [2], 97.5%; in assay [3] it was 110%; in assay [4] it was 101%; in [5] it was 108%; in assay [6] it was 103%. The growth in assay [7] was 93.6%; in [8], 98.6%; in assay [9], 100%; in assay [10], 101%; in [11], 94.2%; in assay [12], 107%. In addition, the growth was 88.3% in assay [13]; 96% in assay [14]; 95.8% in assay [15]; 96.7% in [16]; 98.4% in [17]; 91.3% in [18]. Also, the growth in [19] is 96.1%; in assay [20], 102%.
As for `Cc1csc(/N=C(N)/N=C(\N)c2cccc(C#N)c2)n1`, the growth is 97.8% in [1]; 43.5% in assay [2]; 68.8% in assay [3]; 88.7% in assay [4]; 73.9% in assay [5]; 77.4% in [6]. The growth in assay [7] is 51.7%; in assay [8] it was 76.7%; in assay [9], 80.8%; in assay [10], 45.2%; in [11] it was 39.3%; in assay [12] it was 62.4%. The growth in [13] is 59.5%; in assay [14] it was 72.3%; in assay [15], 64.7%; in assay [16], 77.4%; in [17], 85.7%; in assay [18], 52.1%. The figures for the growth in [19] and in [20] were 78.1% and 74.6%, respectively.
For the compound `NC(=O)c1ncn2c(=O)n(CCF)nnc12`, the growth in assay [1] is 38.6%; in assay [2], 26.7%; in assay [3], 72.8%; in assay [4], 66.8%; in [5], 96.6%; in assay [6] it was 57.3%. The growth was 34.7% in assay [7]; 63.9% in [8]; 80.9% in assay [9]; 33.9% in assay [10]; 80.4% in assay [11]; 57.4% in [12]. The growth in assay [13] was 50.6%; in [14], 96.1%; in assay [15], 93.7%; in [16], 71.6%; in [17], 92.5%; in [18], 49.6%. For the same compound, the growth in assay [19] is 26.1%; in [20] it was 87%.
For `CN(C)CC(=O)Nc1nc(-c2cccc(NS(=O)(=O)c3cccc4c(N(C)C)cccc34)c2)cs1`, the growth in assay [1] was 103%; in assay [2] it was 65.1%; in assay [3], 85.2%; in assay [4] it was 83.8%; in assay [5] it was 88.5%; in [6], 96.4%. In addition, the growth was 70.4% in [7]; 93.3% in assay [8]; 86% in [9]; 100% in assay [10]; 75.8% in assay [11]; 94.3% in assay [12]. Also, the growth in assay [13] is 95.6%; in [14], 88.8%; in assay [15] it was 83.4%; in assay [16], 72%; in assay [17] it was 63.4%; in [18], 72.5%. Further, the growth in assay [19] is 95.3%; in assay [20] it was 104%.
In the case of `CN(C)c1cccc2c(S(=O)(=O)Nc3cccc(-c4csc(NC(=O)CCCCCN5CCN(CCO)CC5)n4)c3)cccc12`, the growth in assay [1] is 90.6%; in [2], 7.77% (active); in [3], 55.9%; in [4] it was 84.1%; in assay [5], 66.7%; in assay [6], 93.5%. Besides, the growth in assay [7] is 60.5%; in assay [8] it was 54.7%; in assay [9], 78.3%; in assay [10] it was 73.7%; in assay [11], 90.6%; in assay [12], 17%. Also, the growth in assay [13] was 80.1%; in assay [14] it was 87.9%; in [15], 70.2%; in assay [16], 72.3%; in assay [17], 79.2%; in assay [18], 94.1%. Moreover, the growth is 12.9% in [19] and -7.14% (active) in assay [20].
Turning to `CN1c2ccccc2Sc2cc(/C=N/Nc3ccnc4cc(Cl)ccc34)ccc21`, the growth is 103% in [1]; -7.83% (active) in [2]; 94.7% in [3]; 98.5% in [4]; 82.2% in assay [5]; 99.4% in assay [6]. In addition, the growth is 98.7% in [7]; 103% in assay [8]; 96.3% in assay [9]; 92.7% in assay [10]; 50.2% in assay [11]; 76.5% in assay [12]. In addition, the growth in assay [13] is 104%; in assay [14], 94.8%; in assay [15], 80.7%; in [16], 88.6%; in assay [17], 94.7%; in [18], 101%. Further, the growth in assay [19] is 47.7%; in assay [20] it was 103%.
For `O=C(/C=C/c1ccc(Cl)c(Cl)c1)Nc1ncc(Cc2ccc(Cl)c(Cl)c2)s1`, the growth in assay [1] was 49.5%; in [2], 15.3%; in [3], 79.8%; in assay [4] it was 97.1%; in assay [5], 104%; in assay [6], 61.4%. The growth is 7.58% (active) in assay [7]; 60.5% in assay [8]; 40.9% in assay [9]; -27.4% (active) in assay [10]; 29% in [11]; 36.2% in [12]. Besides, the growth is 95.5% in [13]; 74% in assay [14]; 58.2% in assay [15]; 45.3% in [16]; 51.4% in assay [17]; 10.3% in assay [18]. The growth in assay [19] is 23.3%; in assay [20] it was 48.5%.
